An excerpt weighted towards active compounds, which were near 2.1% of everything screened.
Abeta rescue = compounds reversing amyloid beta toxicity in yeast; yeast expressing A-beta42, growth rescue, OD600, 48 h; response scale: 0% DMSO, 100% iron-clioquinol control; 410,000 compounds, 0.063% hits; Potency, µM (series often up to 46.1 µM), hits mostly activators; note: nearly all actives have a fitted effect of over 55% in size
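Yeast growth medium received pinned compounds, then yeast cells expressing toxic A-beta were added; plates incubated at 30 C for 48 hr. Growth read as absorbance at 600 nm, normalized to DMSO and equimolar FeCl3 plus clioquinol controls.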
aSyn rescue = inhibitors of alpha-synuclein toxicity in yeast; 370,000 compounds, 0.14% hits; Potency, µM (series often up to 46.1 µM), without a hit: top-dose growth rescue (activation), actives largely listed as activators; Yeast expressing alpha-synuclein, growth rescue, BacTiter-Glo, 24 h; note: % of control where 0% means no effect; nearly all actives have a fitted effect of over 65% in size
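Readout is rescue of growth in alpha-synuclein-expressing yeast, so inhibitors of toxicity appear as activators. Growth after 24 hr at 30 deg C in galactose medium is quantified by luminescence.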
FUS suppressor = FUS proteinopathy suppression in yeast; S. cerevisiae FUS-expressing, growth rescue, OD600, 24 h; 390,000 compounds, 0.24% hits; Potency, µM (highest dose often 76.6 µM), usual class: activators;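 note: plate controls were DMSO vehicle for no effect and reference control for full effect; nearly all actives have a fitted effect of over 55% in size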
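Galactose (2%) drives FUS expression in yeast precultured in raffinose; seeding density OD 0.005. Test compounds incubated 24hr at 30C and 99% humidity before absorbance at 600 nm was measured.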
TDP43 rescue = rescues yeast growth from TDP-43 toxicity; TDP-43 expressing yeast growth rescue, BacTiter-Glo, 24 h; Potency, µM (top dose mostly 46.1 µM), for the others: at the highest dose growth rescue (activation), most hits filed as activators; 410,000 compounds, 1.8% hits; note: % of control where 0% means no effect; nearly all actives have a fitted effect of over 50% in size
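Yeast cells expressing TDP-43 under galactose induction are exposed to compounds for 24 hr at 30 deg C. BacTiter-Glo luminescence measures growth, so protective compounds score as activators.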
* = called active by the depositor; i = inactive; ? = inconclusive; nt = no result shown. Calls come from the whole dose curve; as a rule, active = well fitted curve in the direction sought with a large enough effect; inconclusive = small, poorly fitted or top-dose-only effect, or another doubt; inactive = no such curve, though single readings can be large; an effect the other way counts as inactive or inconclusive. Potency is the fitted concentration of half-maximal effect.

SMILES	Abeta rescue	aSyn rescue	FUS suppressor	TDP43 rescue
CC12CCC(=O)C=C1CCC1C2CCC2(C)C(O)CCC12 (stereo not given)	i	-1%	i	27%
Cc1ccc(-n2c(/C=C\c3ccc(F)c(F)c3)nc3ccccc3c2=O)c(C)c1	i	nt	i	?
COc1ccc(C(=O)C(C)(C)NO)cc1	?	?	i	11µM*
N#Cc1ccccc1Cn1cc(C(=O)c2ccco2)c2ccccc21	i	2%	i	15%
O=c1c2ccccc2nc(/C=C\c2ccccc2F)n1-c1ccc(O)cc1	i	nt	i	12%
CC(c1ccccc1)n1cc(C(=O)NC2CCCC2)nn1 (stereo not given)	nt	nt	i	nt
O=C(c1ccc2c(c1)N(Cc1ccc(F)cc1)C(=O)c1ccccc1S2)N1CCC2(CC1)OCCO2	i	nt	i	27%
N#Cc1ccc(C(=O)N2CCN(c3nc4ccc(F)cc4s3)CC2)cc1	i	nt	i	?
O=c1[nH]c2ccccc2n1C1CCN(C(c2cccc3ccccc23)c2nnnn2Cc2ccccc2)CC1 (stereo not given)	i	1%	?	13%
CC(C)(C)C(=O)c1cn(Cc2ccccc2)c2ccccc12	i	0%	i	13µM*
COc1ccc(-c2nc(CSCC(=O)N3CCN(c4ccc(F)cc4)CC3)c(C)o2)cc1	i	nt	?	?
COC(=O)c1ccc(N2C(=O)CC(N3CCC(O)(c4ccc(Br)cc4)CC3)C2=O)cc1 (stereo not given)	i	7%	i	6.3µM*
O=C1c2ccccc2S(=O)(=O)c2cc(C(=O)N3CCN(c4c(Cl)cncc4Cl)CC3)ccc21	i	0%	20µM*	13µM*
N#Cc1cc2c(nc1SCC(=O)Nc1ccc(OC(F)(F)F)cc1)C1CCN2CC1	i	nt	i	-3%
CCCCn1c(O)c(C(CC)=NCc2ccc(F)cc2)c(=O)[nH]c1=O	i	5%	?	22µM*
CC(C)(C)n1nnnc1C1CN=C(c2ccccc2)c2ccccc2N1 (stereo not given)	nt	nt	i	nt
Cc1nn(-c2nccs2)c2c1C(=O)CC(C)(C)C2Br (stereo not given)	i	-1%	i	14µM*
CCC12CN3CC(CC)(CN(C1)C3c1cccnc1)C2=O (stereo not given)	i	2%	i	6%
c1ccc2[nH]c(CCN3CCCCC3)nc2c1	i	-9%	i	1%
NN=C1C(Cl)=C(Cl)C(Cl)=C1Cl	i	4%	i	18µM*
CCC12CN3CC(CC)(CN(C1)C3c1c(C)[nH]c(=O)[nH]c1=O)C2=O (stereo not given)	i	nt	i	9%
Cn1cnc([N+](=O)[O-])c1Sc1ccc([N+](=O)[O-])cc1	i	-18%	i	20µM*
COc1ccc(OC)c(/C=N/OC(=O)Nc2ccc(Cl)cc2)c1	i	-15%	i	18µM*
CC(=O)O[C@@]12CO[C@@H]1C[C@H](OC1OCC(O)C(O)C1O)[C@@]1(C)C(=O)[C@H](O)C3=C(C)[C@@H](OC(=O)[C@H](O)[C@@H](NC(=O)c4ccccc4)c4ccccc4)C[C@@](O)([C@@H](OC(=O)c4ccccc4)C12)C3(C)C (stereo not given in full)	i	5%	10µM*	7%
CC(=O)O[C@H]1CC[C@@]2(C)C(=CC[C@@H]3[C@@H]2CC[C@]2(C)C(=O)CC[C@@H]32)C1	i	?	i	?
SMILES	Abeta rescue	aSyn rescue	FUS suppressor	TDP43 rescue
COC(=O)C1=C(c2ccc(C(C)=O)cc2)C[C@@H]2CC[C@H]1N2C(=O)NC1Cc2ccccc2C1	i	1%	i	13%
CC1=C(O)C(=O)C=C2C1=CC=C1C2(C)CCC2(C)C3CC(C)(C(=O)O)CCC3(C)CCC12C (stereo not given)	i	-55%	nt	-30%
CCC(=NCc1ccc2c(c1)OCO2)c1c(O)n(C2CCCCC2)c(=O)[nH]c1=O	i	1%	i	20µM*
O=c1oc2ccccc2c(O)c1[C@H]1c2ccc(O)cc2Oc2c1c(=O)oc1ccccc21	i	0.56µM*	i	5.6µM*
O=C(c1ccco1)c1cn(Cc2ccccc2Cl)c2ccccc12	i	3%	i	?
COc1ccc(N2C(=O)CC(N3CC=C(c4ccccc4)CC3)C2=O)cc1 (stereo not given)	i	?	i	22µM*
O=C(CCn1c(=O)oc2ccccc21)N1CCN(c2ccccc2Cl)CC1	i	7%	i	13µM*

Bioassay records deposited in PubChem by National Center for Advancing Translational Sciences (NCATS).
